Experimental data reported in PubChem BioAssay (Tox21).
Results filed as inconclusive are left out. Activity calls are given as the source filed them. Unless noted, calls follow the shape of the dose curve; as a rule, active = well fitted curve in the direction sought with a large enough effect in the repeat runs; inconclusive = weak or mixed curves; inactive = no such curve, though single readings can be large; an effect the other way counts as inactive or inconclusive.

Columns and labels:
[1] = qHTS assay to identify small molecule antagonists of the sonic hedgehog signaling (Shh) pathway (AID 1259369; calls by dose curve; also: nearly all actives have a fitted effect of over 45% in size; also: potency is read from the fitted curve at half-maximal effect)
Method in brief: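 Luminescence readout: firefly Luc under Gli1 response element in 3T3Gli1-Luc cells (NIH/3T3 clone). Antagonist mode, stimulation by conditioned medium; compound exposure 24hr at 37 C, 5% CO2.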

[2] = target: Estrogen receptor beta (Homo sapiens) (UniProt Q92731); test: qHTS assay to identify small molecule agonists of the estrogen receptor beta (ER-beta) signaling pathway (AID 1259377; active = well fitted activation curve with a large enough effect in the signal ratio in the repeat runs, not every such curve was filed as active; the % refers to the signal ratio)
Estrogen receptor beta (Homo sapiens), sequence (Q92731 whole entry, looked up): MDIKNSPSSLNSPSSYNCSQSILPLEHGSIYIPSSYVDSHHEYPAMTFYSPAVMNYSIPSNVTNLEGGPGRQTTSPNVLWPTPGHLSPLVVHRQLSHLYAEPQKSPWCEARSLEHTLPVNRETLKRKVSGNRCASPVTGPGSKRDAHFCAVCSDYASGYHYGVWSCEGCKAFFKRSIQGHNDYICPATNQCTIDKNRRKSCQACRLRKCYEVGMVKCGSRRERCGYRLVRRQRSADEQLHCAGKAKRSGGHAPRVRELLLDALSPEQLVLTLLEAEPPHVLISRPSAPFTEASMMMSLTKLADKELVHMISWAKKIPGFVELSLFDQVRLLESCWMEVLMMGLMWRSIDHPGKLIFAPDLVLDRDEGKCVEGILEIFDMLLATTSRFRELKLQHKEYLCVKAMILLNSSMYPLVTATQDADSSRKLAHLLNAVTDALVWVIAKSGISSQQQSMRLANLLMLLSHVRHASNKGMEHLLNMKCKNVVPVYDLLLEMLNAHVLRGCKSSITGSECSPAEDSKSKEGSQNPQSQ
Method in brief: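 Read-out: beta-lactamase FRET fluorescence. Cell line: ER-beta-UAS-bla HEK293T in 2% charcoal-stripped FBS. Exposure: 16 hr at 37C. Substrate step: 2 h at room temperature.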

[3] = target: Estrogen receptor beta (Homo sapiens) (UniProt Q92731); test: qHTS assay to identify small molecule antagonists of the estrogen receptor beta (ER-beta) signaling pathway (AID 1259378; active = well fitted inhibition curve with a large enough effect in the signal ratio in the repeat runs, not every such curve was filed as active; the % refers to the signal ratio)
Method in brief: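 ER-beta-UAS-bla HEK293T (GripTite) cells in 2% charcoal-stripped FBS medium were preincubated 6 hr at 37C, dosed with compound, then stimulated with 1 nM E2 (final) for 16 hr; beta-lactamase reporter read by B/G FRET fluorescence after 2 hr substrate loading.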

[4] = qHTS assay to identify small molecule agonists of the androgen receptor (AR) signaling pathway in the presence of an antagonist - cell viability counter screen (AID 1259379);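 also: MDA-kb2 human breast cancer cells carrying an MMTV luciferase reporter; series mostly up to about 92 µM; nearly all actives have a fitted effect of over 25% in size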
Method in brief: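 Viability counter screen: CellTiter-Fluor fluorescence, measured in the same wells as the luciferase read-out. MDA-kb2 cells, 3,000/well, with nilutamide at 3.0uM final and compounds at 15 concentrations, 16 hr at 37C, 0% CO2.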

[5] = qHTS assay to identify small molecule agonists of the estrogen receptor beta (ER-beta) signaling pathway - cell viability counter screen (AID 1259380); also: nearly all actives have a fitted effect of over 30% in size
Method in brief: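 Luminescence read-out (CellTiter-Glo, 30 min, room temp) taken in the same wells as the beta-lactamase reporter assay; ER-beta-UAS-bla HEK293T cells exposed to DMSO-dissolved compounds for 16 hr at 37C in 2% charcoal-stripped FBS medium.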

[6] = qHTS assay to identify small molecule antagonists of the estrogen receptor beta (ER-beta) signaling pathway - cell viability counter screen (AID 1259382); also: series mostly up to about 92 µM; nearly all actives have a fitted effect of over 55% in size
Method in brief: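 Luminescent ATP read-out (CellTiter-Glo, 30 min, RT) taken in the same wells as the bla reporter assay. HEK293T ER-beta-UAS-bla cells in 2% charcoal-stripped FBS were exposed to compounds with 1nM E2 for 16 hr at 37C.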

[7] = target: Estrogen receptor (Homo sapiens) (UniProt P03372); test: qHTS assay to identify small molecule agonists of the estrogen receptor alpha (ER-alpha) signaling pathway in the presence of an antagonist (AID 1259383; calls by dose curve; also: top concentration of the series differs between compounds; nearly all actives have a fitted effect of over 15% in size)
Estrogen receptor (Homo sapiens), sequence (P03372 whole entry, looked up): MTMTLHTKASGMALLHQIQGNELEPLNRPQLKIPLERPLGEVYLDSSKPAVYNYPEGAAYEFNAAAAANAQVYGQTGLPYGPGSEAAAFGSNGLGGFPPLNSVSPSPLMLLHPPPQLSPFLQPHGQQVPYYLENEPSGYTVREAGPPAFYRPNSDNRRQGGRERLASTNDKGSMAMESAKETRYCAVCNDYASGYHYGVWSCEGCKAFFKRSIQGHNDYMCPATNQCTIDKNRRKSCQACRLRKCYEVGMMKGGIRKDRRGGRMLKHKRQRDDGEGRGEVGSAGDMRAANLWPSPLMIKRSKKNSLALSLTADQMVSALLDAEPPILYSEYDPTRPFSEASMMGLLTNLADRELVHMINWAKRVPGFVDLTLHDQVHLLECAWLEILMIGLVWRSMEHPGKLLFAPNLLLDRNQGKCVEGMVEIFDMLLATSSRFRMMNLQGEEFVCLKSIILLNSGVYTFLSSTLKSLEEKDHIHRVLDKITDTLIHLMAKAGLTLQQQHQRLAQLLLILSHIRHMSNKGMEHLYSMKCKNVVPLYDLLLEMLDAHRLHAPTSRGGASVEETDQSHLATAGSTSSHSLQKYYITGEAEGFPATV
Method in brief: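 Luciferase luminescence (ONE-Glo, 30min at room temperature) measured in VM7Luc4E2 cells after 22hr compound exposure at 15 concentrations, with 10.0nM ICI-182,780 final present; cells express endogenous ER-alpha and carry four EREs upstream of luciferase.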

[8] = target: Thyrotropin receptor (Homo sapiens) (UniProt P16473); test: qHTS assay to identify small molecule antagonists of the thyroid stimulating hormone receptor (TSHR) signaling pathway (AID 1259385; calls by dose curve; also: nearly all actives have a fitted effect of over 20% in size)
Thyrotropin receptor (Homo sapiens), sequence (P16473 whole entry, looked up): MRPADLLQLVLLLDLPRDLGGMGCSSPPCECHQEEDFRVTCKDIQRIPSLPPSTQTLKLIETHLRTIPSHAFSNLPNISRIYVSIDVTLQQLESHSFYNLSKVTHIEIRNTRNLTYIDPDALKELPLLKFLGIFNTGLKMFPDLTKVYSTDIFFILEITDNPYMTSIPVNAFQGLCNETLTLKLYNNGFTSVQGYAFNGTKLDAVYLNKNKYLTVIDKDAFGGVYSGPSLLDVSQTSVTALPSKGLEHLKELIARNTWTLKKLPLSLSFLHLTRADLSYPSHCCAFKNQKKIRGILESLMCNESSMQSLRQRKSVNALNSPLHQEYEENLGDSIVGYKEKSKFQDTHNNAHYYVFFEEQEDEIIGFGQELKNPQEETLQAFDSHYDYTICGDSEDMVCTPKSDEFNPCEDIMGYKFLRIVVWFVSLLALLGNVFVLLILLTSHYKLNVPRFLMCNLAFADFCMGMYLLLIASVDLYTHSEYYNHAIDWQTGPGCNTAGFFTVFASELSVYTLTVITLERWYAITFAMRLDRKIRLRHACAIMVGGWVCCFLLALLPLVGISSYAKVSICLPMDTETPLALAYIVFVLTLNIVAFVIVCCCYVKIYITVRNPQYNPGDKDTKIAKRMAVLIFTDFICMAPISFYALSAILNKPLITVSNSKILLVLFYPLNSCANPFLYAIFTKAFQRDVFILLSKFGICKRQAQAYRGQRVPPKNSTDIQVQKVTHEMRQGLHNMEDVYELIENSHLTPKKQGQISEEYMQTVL
Method in brief: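 TSHR-HEK293 cells were plated and held 18 h at 37C/5% CO2, then given compound plus Ro20-1724 and stimulated with TSH at 1.5 ng/mL final. After 30 min at room temperature, cAMP was detected with cAMP-d2/anti-cAMP-cryptate (1 h) by fluorescence.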

[9] = qHTS assay to identify small molecule agonists of the estrogen receptor alpha (ER-alpha) signaling pathway in the presence of an antagonist - cell viability counter screen (AID 1259386);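 also: series mostly up to about 92 µM; cells exposed to compounds for 22 h at 37 °C before the viability read; nearly all actives have a fitted effect of over 30% in size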
Method in brief: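 Read-out: CellTiter-Fluor fluorescence after 1hr reagent incubation, measured in the same wells as the luciferase readout. VM7Luc4E2 cells were exposed to 15 compound concentrations with 10.0nM ICI-182,780 for 22hr at 37C.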

[10] = target: Progesterone receptor (Homo sapiens) (UniProt P06401); test: qHTS assay to identify small molecule agonists of the progesterone receptor (PR) signaling pathway (AID 1346784; calls by dose curve; also: nearly all actives have a fitted effect of over 30% in size)
Progesterone receptor (Homo sapiens), sequence (P06401 whole entry, looked up): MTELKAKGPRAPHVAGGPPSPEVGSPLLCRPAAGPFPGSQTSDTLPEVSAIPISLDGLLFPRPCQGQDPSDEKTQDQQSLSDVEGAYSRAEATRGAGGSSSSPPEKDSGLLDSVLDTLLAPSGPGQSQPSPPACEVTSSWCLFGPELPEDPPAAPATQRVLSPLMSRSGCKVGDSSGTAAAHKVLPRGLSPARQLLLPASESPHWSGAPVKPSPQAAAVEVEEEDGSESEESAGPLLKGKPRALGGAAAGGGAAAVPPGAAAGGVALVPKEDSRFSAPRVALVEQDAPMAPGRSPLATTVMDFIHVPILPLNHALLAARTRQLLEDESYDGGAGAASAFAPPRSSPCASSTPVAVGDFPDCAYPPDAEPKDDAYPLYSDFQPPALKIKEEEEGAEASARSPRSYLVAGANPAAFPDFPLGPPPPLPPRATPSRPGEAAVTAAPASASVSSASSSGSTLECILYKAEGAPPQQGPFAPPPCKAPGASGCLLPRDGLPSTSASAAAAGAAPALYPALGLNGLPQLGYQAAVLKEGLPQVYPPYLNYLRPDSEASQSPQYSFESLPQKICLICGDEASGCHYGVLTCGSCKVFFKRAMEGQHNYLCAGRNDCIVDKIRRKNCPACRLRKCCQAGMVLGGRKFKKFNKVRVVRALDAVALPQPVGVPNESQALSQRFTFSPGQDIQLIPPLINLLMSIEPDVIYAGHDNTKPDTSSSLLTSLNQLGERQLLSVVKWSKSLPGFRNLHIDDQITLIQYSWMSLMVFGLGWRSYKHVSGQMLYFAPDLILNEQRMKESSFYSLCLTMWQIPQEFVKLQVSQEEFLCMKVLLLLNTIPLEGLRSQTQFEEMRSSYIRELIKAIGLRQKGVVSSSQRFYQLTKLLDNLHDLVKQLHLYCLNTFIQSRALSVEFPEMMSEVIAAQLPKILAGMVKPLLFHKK
Method in brief: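 Compounds were tested for PR agonism in HEK 293T cells bearing a beta-lactamase gene under UAS control. Treatment lasted 16 hr at 37C; signal came from fluorescence of a FRET substrate.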

[11] = target: Progesterone receptor (Homo sapiens) (UniProt P06401); test: qHTS assay to identify small molecule antagonists of the progesterone receptor (PR) signaling pathway (AID 1346795; active = well fitted inhibition curve with a large enough effect in the signal ratio in the repeat runs, not every such curve was filed as active; the % refers to the signal ratio)
Method in brief: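 In HEK293T cells bearing the PR-UAS-bla reporter, compound effects on promegestone-driven (1 nM) beta-lactamase expression are assessed after 16 hr using a fluorescent FRET substrate incubated 2 hr at room temperature.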

[12] = qHTS assay to identify small molecule antagonists of the progesterone receptor (PR) signaling pathway - cell viability counter screen (AID 1346798); also: series mostly up to about 92 µM; nearly all actives have a fitted effect of over 50% in size
Method in brief: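 Following a 4 hr attachment, PR-UAS-bla HEK293T cells in charcoal-stripped FBS medium were exposed to compounds with R5020 for 16 hr; CellTiter-Glo was added and luminescence read after 30 min at room temperature.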

[13] = qHTS assay to identify small molecule agonists of the progesterone receptor (PR) signaling pathway - cell viability counter screen (AID 1346799; calls by dose curve; also: nearly all actives have a fitted effect of over 45% in size)
Method in brief: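 Here, 3,000 PR-UAS-bla HEK293T cells per well were treated with compounds for 16 hr after a 6 hr preincubation at 37C and 5% CO2; cell viability is the CellTiter-Glo luminescence signal.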

[14] = qHTS assay to identify small molecule antagonists of the TGF-beta/Smad signaling pathway - cell viability counter screen (AID 1346824); also: nearly all actives have a fitted effect of over 50% in size
Method in brief: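 SBE-bla HEK 293T cells were plated overnight at 37 C, then given compounds in DMSO plus TGF-beta1 (added as 0.25 ng/mL solution) for 5 hr. After the bla read, CellTiter-Glo was added to the same wells and luminescence read after 30 min at room temperature.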

[15] = qHTS assay to identify small molecule agonists of the TGF-beta/Smad signaling pathway - cell viability counter screen (AID 1346829); also: top concentration of the series differs between compounds; nearly all actives have a fitted effect of over 45% in size
Method in brief: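 HEK 293T SBE-bla line, 5 hr compound exposure at 37 C, multiplexed CellTiter-Glo viability read by luminescence.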

[16] = qHTS assay to identify small molecule agonists of the TGF-beta/Smad signaling pathway (AID 1346859; active = well fitted activation curve with a large enough effect in the signal ratio in the repeat runs, not every such curve was filed as active; the % refers to the signal ratio; also: series mostly up to about 77 µM)
Method in brief: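 Each well held 4,000 SBE-bla HEK 293T cells incubated overnight before compound addition; 5 hr later the cleavable FRET substrate went on for 2 hr at room temperature, and fluorescence was read at two emissions.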

[17] = target: Thyrotropin-releasing hormone receptor (Homo sapiens) (UniProt P34981); test: qHTS assay to identify small molecule antagonists of the thyrotropin-releasing hormone receptor (TRHR) signaling pathway (AID 1346877; active = well fitted inhibition curve with a large enough effect in the repeat runs, not every such curve was filed as active; also: series mostly up to about 51 µM)
Thyrotropin-releasing hormone receptor (Homo sapiens), sequence (P34981 whole entry, looked up): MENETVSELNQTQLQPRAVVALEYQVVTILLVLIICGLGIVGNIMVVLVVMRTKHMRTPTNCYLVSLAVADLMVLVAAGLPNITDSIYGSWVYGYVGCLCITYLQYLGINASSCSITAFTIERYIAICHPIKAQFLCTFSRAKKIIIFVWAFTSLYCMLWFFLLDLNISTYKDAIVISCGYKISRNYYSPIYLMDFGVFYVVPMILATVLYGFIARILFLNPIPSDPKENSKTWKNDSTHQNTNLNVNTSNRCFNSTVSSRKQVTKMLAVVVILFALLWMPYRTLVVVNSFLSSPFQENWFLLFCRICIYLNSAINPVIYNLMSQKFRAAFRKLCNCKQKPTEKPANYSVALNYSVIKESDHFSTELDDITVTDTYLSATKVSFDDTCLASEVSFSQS
Method in brief: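 HEK293/TRHR cells, 18 h, 37 °C; Ca2+ dye 2 h; cpd 5 min RT; TRH 1 nM final; fluorescence read 3 min, 1 s intervals; 15 concs, triplicate.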

[18] = target: Thyrotropin-releasing hormone receptor (Homo sapiens) (UniProt P34981); test: qHTS assay to identify small molecule agonists of the thyrotropin-releasing hormone receptor (TRHR) signaling pathway (AID 1346891; calls by dose curve; also: series mostly up to about 58 µM)
Method in brief: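 Screening of agonists relied on calcium signalling in HEK293 cells expressing human TRHR: dye loading 2 h at 37 °C preceded compound addition and a 3-min fluorescence time course.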

[19] = target: Androgen receptor (Homo sapiens) (UniProt P10275); test: qHTS assay to identify small molecule agonists of the androgen receptor (AR) signaling pathway in the presence of an antagonist (AID 1259381; calls by dose curve; also: nearly all actives have a fitted effect of over 15% in size)
Androgen receptor (Homo sapiens), sequence (P10275 whole entry, looked up): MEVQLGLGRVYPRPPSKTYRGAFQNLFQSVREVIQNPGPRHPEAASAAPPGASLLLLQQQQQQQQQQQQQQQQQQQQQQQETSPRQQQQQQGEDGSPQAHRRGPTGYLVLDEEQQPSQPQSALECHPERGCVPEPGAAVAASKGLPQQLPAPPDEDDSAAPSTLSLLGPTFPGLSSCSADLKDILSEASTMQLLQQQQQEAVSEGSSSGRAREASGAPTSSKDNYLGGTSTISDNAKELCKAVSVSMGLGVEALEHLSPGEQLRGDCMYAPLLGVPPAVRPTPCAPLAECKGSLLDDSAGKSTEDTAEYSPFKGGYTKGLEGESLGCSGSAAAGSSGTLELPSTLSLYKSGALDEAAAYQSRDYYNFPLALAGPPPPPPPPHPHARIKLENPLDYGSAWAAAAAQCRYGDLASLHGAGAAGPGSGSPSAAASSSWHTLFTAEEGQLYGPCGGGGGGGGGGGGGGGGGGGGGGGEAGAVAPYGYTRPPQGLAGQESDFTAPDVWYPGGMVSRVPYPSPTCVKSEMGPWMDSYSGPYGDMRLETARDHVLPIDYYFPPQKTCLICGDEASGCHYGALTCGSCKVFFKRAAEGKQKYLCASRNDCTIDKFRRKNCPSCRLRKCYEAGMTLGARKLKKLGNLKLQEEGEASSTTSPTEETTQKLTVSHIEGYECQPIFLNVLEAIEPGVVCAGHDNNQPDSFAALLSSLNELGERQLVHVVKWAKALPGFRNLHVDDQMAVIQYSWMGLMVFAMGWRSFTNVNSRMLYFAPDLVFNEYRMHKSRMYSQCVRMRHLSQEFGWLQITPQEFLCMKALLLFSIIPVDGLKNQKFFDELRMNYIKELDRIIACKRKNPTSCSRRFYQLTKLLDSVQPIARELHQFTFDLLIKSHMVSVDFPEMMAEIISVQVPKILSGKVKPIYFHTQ
Method in brief: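 Luciferase read-out (ONE-Glo, 30min room temperature) in MDA-kb2 MMTV-reporter cells; agonist mode run in presence of AR antagonist nilutamide, 3.0uM final. Compounds tested as 15-point series, 16hr exposure at 37C, 0% CO2.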

[20] = qHTS assay to identify small molecule agonists or antagonists of the thyroid stimulating hormone receptor (TSHR) signaling pathway - wild type cell line counter screen (AID 1259384; calls by dose curve)
Method in brief: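 Wild-type HEK293 cells were plated 18 h at 37 C/5% CO2, pin-dosed with compound plus Ro20-1724 medium, held 30 min at room temperature, then given cAMP-d2 and anti-cAMP-cryptate; fluorescence was read after 1 h. Fifteen concentrations, triplicate.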

Measured: Potency

C[N+](C)(C)CC[N+]1(C)Cc2c(Cl)c(Cl)c(Cl)c(Cl)c2C1
not listed: [19] | [20]
inactive: all other assays above

CCCOCC(C)OCC(C)O (configuration not stated)
not listed: [7] | [14]
inactive: all other assays above

CC1=CCC2C(C1)C2(C)C (configuration not stated)
active: [1] 17.2 µM
not listed: [7] | [13]
inactive: all other assays above

CC(C)(C)OC(=O)N1C[C@@H](F)C[C@H]1C(=O)O
not listed: [19]
inactive: all other assays above

OCCN1C[C@H](O)[C@@H](O)[C@H](O)[C@H]1CO
inactive: all assays above

Nc1cc(N)cc(C(=O)O)c1
not listed: [8] | [11] | [17] | [18] | [19]
inactive: all other assays above

COc1ccc(COC=O)cc1
not listed: [19]
inactive: all other assays above
